Measured values as given in PubChem BioAssay (NCATS).
Inconclusive results are not listed. Where a call stands in place of a potency, no number is given. The source made the active and inactive calls. The call rests on the fitted dose curve; in most records, active means well fitted activation curve with a large enough effect; inconclusive means small, poorly fitted or top-dose-only effect; inactive means no such curve, though single readings can be large or run the other way.

molecular target: Rap guanine nucleotide exchange factor 3 (Homo sapiens) (UniProt O95398); experiment: Confirmatory qHTS for agonist of cAMP-regulated guanine nucleotide exchange factor 3 (EPAC1) (AID 1645881); conditions: EPAC1 Rap1B BODIPY-GDP exchange fluorescence; series mostly up to 154 µM;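 further: EPAC1 catalysed release of BODIPY-GDP from Rap1B seen as fluorescence loss; nearly all actives have a fitted effect of over 75% in size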
Sequence (O95398 whole entry, looked up): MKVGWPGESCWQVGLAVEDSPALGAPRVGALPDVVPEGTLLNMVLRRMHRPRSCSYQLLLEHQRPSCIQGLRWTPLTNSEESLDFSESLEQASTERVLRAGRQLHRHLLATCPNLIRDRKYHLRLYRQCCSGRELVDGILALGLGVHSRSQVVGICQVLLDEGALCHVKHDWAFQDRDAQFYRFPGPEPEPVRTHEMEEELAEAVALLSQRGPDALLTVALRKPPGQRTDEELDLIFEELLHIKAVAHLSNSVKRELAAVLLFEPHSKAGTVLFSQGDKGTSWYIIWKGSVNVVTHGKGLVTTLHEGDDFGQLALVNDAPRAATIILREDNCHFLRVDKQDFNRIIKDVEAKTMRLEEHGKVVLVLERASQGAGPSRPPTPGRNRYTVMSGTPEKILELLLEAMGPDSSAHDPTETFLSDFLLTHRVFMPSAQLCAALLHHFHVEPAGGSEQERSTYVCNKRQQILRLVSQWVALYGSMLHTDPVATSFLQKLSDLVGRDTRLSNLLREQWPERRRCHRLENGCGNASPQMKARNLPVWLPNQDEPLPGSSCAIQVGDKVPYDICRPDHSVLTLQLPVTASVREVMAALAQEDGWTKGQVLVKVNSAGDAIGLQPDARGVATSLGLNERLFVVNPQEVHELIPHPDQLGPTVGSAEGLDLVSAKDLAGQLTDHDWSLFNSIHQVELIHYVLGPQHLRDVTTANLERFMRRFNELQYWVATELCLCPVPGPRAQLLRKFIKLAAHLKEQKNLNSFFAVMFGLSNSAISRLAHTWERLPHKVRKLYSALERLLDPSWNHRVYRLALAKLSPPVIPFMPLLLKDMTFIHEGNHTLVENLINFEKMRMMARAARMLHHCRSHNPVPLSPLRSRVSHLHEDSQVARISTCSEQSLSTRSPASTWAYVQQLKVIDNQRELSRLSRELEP

SMILES	Potency
Fc1ccc2cnc(-c3ccccc3)c(-c3ccc(C(F)(F)F)cc3)c2c1	inactive
CCOc1cc(/C=N/O)cc(Br)c1OCc1ccc(Cl)cc1	inactive
O=C1c2ccccc2C(c2nnnn2Cc2ccccc2)N1CCc1c[nH]c2ccccc12 (configuration not stated)	inactive
Cn1c2ccccc2c2cc(/C=N/NC(=O)c3cc(O)cc(O)c3)ccc21	inactive
CC1=NN(c2nc(-c3ccccc3)cs2)C(=O)C1	inactive
COC1OC(c2ccccc2)=C(c2cnc(N)nc2)c2ccc(F)cc21 (configuration not stated)	inactive
O=C(O)CN1C(=O)/C(=C\c2cc(Br)ccc2OCc2ccccc2Cl)SC1=S	inactive

molecular target: Rap guanine nucleotide exchange factor 4 (Homo sapiens) (UniProt Q8WZA2); experiment: Confirmatory qHTS for agonist of cAMP-regulated guanine nucleotide exchange factor 4 (EPAC2) (AID 1645884); conditions: EPAC2 GEF activity, Rap1B-BODIPY-GDP fluorescence; series mostly up to 154 µM;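 further: nucleotide exchange releases bodipy-GDP from Rap1 and this lowers its fluorescence; nearly all actives have a fitted effect of over 65% in size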; further: potency means the concentration at half of the fitted maximal effect
Sequence (Q8WZA2 whole entry, looked up): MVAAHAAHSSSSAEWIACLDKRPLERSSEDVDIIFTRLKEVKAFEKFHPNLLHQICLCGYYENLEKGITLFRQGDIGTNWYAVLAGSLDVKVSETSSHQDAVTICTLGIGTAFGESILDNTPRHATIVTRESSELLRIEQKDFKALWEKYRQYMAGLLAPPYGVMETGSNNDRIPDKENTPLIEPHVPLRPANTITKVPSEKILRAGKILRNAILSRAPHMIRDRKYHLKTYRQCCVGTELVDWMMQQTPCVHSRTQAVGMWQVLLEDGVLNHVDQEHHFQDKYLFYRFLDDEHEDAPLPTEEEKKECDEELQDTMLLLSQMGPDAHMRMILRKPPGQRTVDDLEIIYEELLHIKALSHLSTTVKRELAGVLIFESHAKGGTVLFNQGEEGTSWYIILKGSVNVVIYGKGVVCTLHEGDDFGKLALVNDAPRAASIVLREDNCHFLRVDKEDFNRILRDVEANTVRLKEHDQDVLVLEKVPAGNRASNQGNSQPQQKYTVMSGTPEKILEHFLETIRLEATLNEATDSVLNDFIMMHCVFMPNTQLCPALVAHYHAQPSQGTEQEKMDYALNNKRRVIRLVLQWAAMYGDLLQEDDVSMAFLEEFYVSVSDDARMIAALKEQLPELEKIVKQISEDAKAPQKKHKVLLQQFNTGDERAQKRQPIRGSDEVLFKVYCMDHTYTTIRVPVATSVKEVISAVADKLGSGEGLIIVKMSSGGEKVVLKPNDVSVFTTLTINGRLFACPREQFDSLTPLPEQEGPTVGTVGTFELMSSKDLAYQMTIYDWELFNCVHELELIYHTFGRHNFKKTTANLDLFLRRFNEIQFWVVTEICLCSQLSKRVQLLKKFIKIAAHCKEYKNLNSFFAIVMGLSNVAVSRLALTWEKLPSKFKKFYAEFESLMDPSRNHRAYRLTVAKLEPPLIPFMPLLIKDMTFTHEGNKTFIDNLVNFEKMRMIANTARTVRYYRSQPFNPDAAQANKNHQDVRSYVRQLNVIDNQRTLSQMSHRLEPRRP

SMILES	Potency	activation
O=C(CSc1nnc(-c2ccco2)c(-c2ccco2)n1)c1ccccc1	inactive	
Cc1cc(C(C)(C)C)cc(C)c1COC(=O)c1cccnc1	inactive	
O=c1oc2ccccc2n1Cc1ccccc1Cl	inactive	
Cc1ccc2nc(-c3cccc(Br)c3)c(Cc3ccccn3)n2c1	inactive	
CN(CC(=O)Nc1ccc(F)cc1)C(=O)COc1ccc(C(=O)c2ccccc2)cc1	inactive	
CCOC(=O)c1c(CC(C)C)csc1NC(=O)COC(=O)c1ccc(O)cc1	inactive	
O=C(O)c1ccc(COc2ccccc2/C=C2\NC(=O)N(Cc3ccc(F)cc3)C2=O)cc1	inactive	
CCCCn1c(=O)[nH]c(=O)c2c1nc(-c1ccccc1F)n2Cc1ccccc1OC	inactive	
CCN1CC=C2C(C#N)=C(N)C(C#N)(C#N)C(CCc3ccccc3)C2C1 (configuration not stated)	50.1 µM (active)	
O=[N+]([O-])c1ccc(C=NNc2ccc(S(=O)(=O)O)cc2)cc1		-6.29% [at 17.1 µM, percent relative to cAMP agonist control] (inactive)
